# Test results as given in the supplement of paper PMC7858590.
# “And” between values parts separate entries of the source, which are not always exact repeats. Equal values may be shown once. ± gives the standard deviation of the averaged measurements. In all, about 3,800 compounds were measured (“cell shape (eccentricity) Z-score vs DMSO control”: median about 1.1, lowest 2% from about -4.7 on). Only a selection was taken, and the lowest values are over-represented in it overall.
# Test system: human monocyte-derived macrophages (M0)
# Experiment: cell shape (eccentricity) Z-score vs DMSO control; higher = more elongated, M2-like morphology
# Details: 20 µM; 24 h; macrophage state: M0 (M-CSF)
row,SMILES,cell shape (Z-score)
1,C[C@@H]1O[C@@H](O[C@@H]2[C@@H](O)[C@H](OC(=O)[C@]34CCC(C)(C)CC3C3=CCC5[C@@]6(C)CC[C@H](OC7OC(CO)C(OC8OCC(O)C(O)C8O)C(O)C7O)C(C)(C)C6CC[C@@]5(C)[C@]3(C)CC4O)O[C@H]2CO)[C@H](O)[C@H](O)[C@H]1O[C@H]1OC[C@](O)(CO)[C@H]1O (some centres undefined),-11.6
2,O=c1c(O)c(-c2ccccc2)oc2ccccc12,1.62
3,O=C(Nc1ccc([N+](=O)[O-])cc1Cl)c1cc(Cl)ccc1O,-4.1 ± 4.2
4,Cc1cccc(C)c1NC(=O)C[N+](C)(C)C,-4.98
5,CCN(CC)CCOc1ccc2c(c1)C(=O)c1cc(OCCN(CC)CC)ccc1-2,11.9
6,COc1c2c(cc3occ(-c4ccc5c(c4)OCO5)c(=O)c13)OC(C)(C)C=C2,1.71
7,CCOC(=O)N[C@@H]1CC[C@@H]2[C@@H](C1)C[C@H]1C(=O)O[C@H](C)[C@H]1[C@H]2/C=C/c1ccc(-c2cccc(F)c2)cn1,5.12
8,CC1(CO)CC(O)CC2(C)C3=C(CCC12)C(=O)OC3 (centres undefined),-1.57
9,CCCCCCCNS(=O)(=O)c1cccc2c(Cl)cccc12,0.986
10,COc1cc(C)c2c(c1C=O)Oc1c(c(C)c(O)c3c1C(O)OC3=O)OC2=O (centres undefined),-1.59
11,Cc1cc(O)c2c(c1)C(=O)c1cccc(O)c1C2=O,3.93
12,CCCCCCCCC(=O)NCc1cc(OC)c(O)cc1I,0.93
13,Cc1cc2nc3c(=O)[nH]c(=O)nc-3n(C[C@@H](O)[C@@H](O)[C@@H](O)CO)c2cc1C,0.422
14,Nc1ccccc1NC(=O)c1ccc(CNc2nccc(-c3cccnc3)n2)cc1,-11.8
15,COc1cc2c(cc1-c1coc3c4c(ccc3c1=O)OC(C)(C)C=C4)OCO2,-5.49
16,CC(C)CC1NC(=O)C(C)NC1=O (centres undefined),-5.83
17,CCC[C@H](NC(=O)/C(C#N)=C/c1cccc(Br)n1)c1ccccc1,-4.73
18,CC1(C)C(=O)C=C[C@@]2(C)C1C=C[C@]1(C)C2CC[C@@]2(C)[C@H](c3ccoc3)OC(=O)[C@H]3O[C@]321 (some centres undefined),7.92
19,N#CC(=C(N)Sc1ccc(N)cc1)c1ccccc1C(F)(F)F,4.79
20,C=CC(=O)Nc1cccc(Sc2nc(Nc3ccc(N4CCN(C)CC4)cc3)ncc2Cl)c1,0.842
21,C#CC1(OCC(O)CN2CCN(c3cccc(C(F)(F)F)c3)CC2)CCCCC1 (centres undefined),-7.88
22,CC(=O)C(C#N)C(=O)Nc1cc(Br)ccc1Br (centres undefined),-5.16
23,N=C(N)Nc1ccc(Cl)cc1,0.554
24,CCN1C(=CC=Cc2ccc3ccccc3[n+]2CC)C=Cc2ccccc21,-7.46
25,Cc1oc(=O)oc1CN1CCN(c2cc3c(cc2F)c(=O)c(C(=O)O)c2n3C(C)S2)CC1 (centres undefined),-5.14
26,O=C(O)c1cccnc1Nc1cccc(C(F)(F)F)c1,2.97
27,Cc1ccccc1NC(=N)Nc1ccccc1C,2.28

row,SMILES,cell shape (Z-score)
1,C[C@@H](Oc1cc(-n2cnc3ccc(CN4CCN(C)CC4)cc32)sc1C(N)=O)c1ccccc1C(F)(F)F,3.02
2,Cc1ccc2ccc3ccc(C)nc3c2n1,3.48
3,O=C(/C=C/c1ccc(O)cc1)CC(=O)/C=C/c1ccc(O)cc1,-1.34
4,CC[N+](CC)(CC(=O)Nc1c(C)cccc1C)Cc1ccccc1,1.74
5,CC1OC(OC2C(CO)OC(OC(=O)[C@]34CCC(C)(C)CC3C3=CCC5[C@@]6(C)CC[C@H](OC7OC(C)C(OC8OCC(O)(COC9OCC(O)C(OC%10OCC(OC%11OCC(O)(CO)C%11O)C(O)C%10O)C9O)C8O)C(O)C7O)C(C)(C)C6CC[C@@]5(C)[C@]3(C)CC4)C(O)C2O)C(O)C(O)C1O (some centres undefined),2.74
6,O=C(Nc1nc2ccc(NC(=O)C34C[C@H]5C[C@@H](C3)C[C@@H](C4)C5)cc2s1)c1ccccc1,-4.79
7,C[C@@H](C1=C(CCN(C)C)Cc2ccccc21)c1ccccn1,1.35
8,CCC[C@@H]1C[C@@H](C(=O)NC(C(C)Cl)C2O[C@H](SC)[C@H](O)[C@@H](O)[C@H]2O)N(C)C1 (some centres undefined),3.16
9,CC(=O)O[C@@H]1CC2C(C)(C)C(=O)C3OC3[C@]2(C)C2CC[C@@]3(C)[C@H](c4ccoc4)OC(=O)C4OC43[C@@]21C (some centres undefined),-1.17
10,C=C1CCC2(C(=O)OC3OC(CO)C(O)C(O)C3O)CCC3(C)C(=CCC4C5(C)CC(O)C(OC6OCC(O)C(O)C6OC6OC(CO)C(O)C(O)C6O)C(C)(CO)C5CCC43C)C2C1 (centres undefined),0.275
11,O=C(O)c1ccccc1Nc1ccccc1,2.81
12,Nc1ccc(-c2nc3ccc(-c4nc5ccc(N)cc5[nH]4)cc3[nH]2)cc1,-0.879
13,CN1CCN(CCOc2cc(OC3CCOCC3)c3c(Nc4c(Cl)ccc5c4OCO5)ncnc3c2)CC1,5.59
14,Cc1cc(C(C)(C)CC(C)(C)C)ccc1OCCOCC[N+](C)(C)Cc1ccccc1,-4.7
15,Cc1[nH]c2ccccc2c1CCNCc1ccc(/C=C/C(=O)NO)cc1,4.88 and 5.32
16,COc1cc2nc(N3CCCN(C)CC3)nc(NC3CCN(Cc4ccccc4)CC3)c2cc1OC,3.25
17,CC1CC(=O)C2C(O)(C1)CC(O)C13OC21C(=O)c1cccc(O)c1C3O (centres undefined),3.39 ± 2.6
18,CC(=O)O[C@H]1C(=O)[C@@]2(C)C([C@H](OC(=O)c3ccccc3)[C@]3(O)C[C@H](OC(=O)[C@H](O)[C@@H](NC(=O)c4ccccc4)c4ccccc4)C(C)=C1C3(C)C)[C@]1(OC(C)=O)CO[C@@H]1C[C@@H]2O (some centres undefined),-4.41 and -4.29 and -4.69
19,CN(C)CCCN1c2ccccc2CCc2ccc(Cl)cc21,1.86
20,C/C=C(/C)C(=O)O[C@H]1C=C(C)C[C@H](OC(=O)c2ccc(O)cc2)C2[C@](O)(C(C)C)CC[C@@]21C (some centres undefined),-3.37
21,CC(C)NC(=N)NC(=N)Nc1ccc(Cl)cc1,0.874
22,Cc1cc(O)c(C)c2c1Oc1c(C)c(O)cc(C)c1C(=O)O2,-6.49
23,CC(=O)N[C@H]1[C@H](O[C@H]2CC[C@@]3(C)C(CC[C@]4(C)C3CC=C3[C@@H]5CC(C)(C)CC[C@]5(C(=O)OC5OCC(O)C(O)C5O)C(O)C[C@]34C)C2(C)C)O[C@H](COC2OCC(O)C(OC3OCC(O)C(O)C3O)C2O)[C@@H](O[C@@H]2O[C@@H](C)[C@H](O)[C@@H](O)[C@H]2O[C@@H]2O[C@@H](C)[C@H](O)[C@@H](O)[C@H]2O)[C@@H]1O (some centres undefined),-2.27 ± 4.4
24,CC1(C)CCC(CN2CCN(c3ccc(C(=O)NS(=O)(=O)c4ccc(NCC5CCOCC5)c([N+](=O)[O-])c4)c(Oc4cnc5[nH]ccc5c4)c3)CC2)=C(c2ccc(Cl)cc2)C1,6.74
25,CC(Nc1nc(N2CCCC2)nc2ccccc12)c1ccccc1 (centres undefined),-7.72
26,CCCOc1ccc2[nH]c(NC(=O)OC)nc2c1,-1.59
27,COc1ccc(NC(=O)c2ccc(-c3ccc(-c4noc(C)n4)cc3C)cc2)cc1N1CCN(C)CC1,-0.626

row,SMILES,cell shape (Z-score)
1,COCc1c(C(C)C)nc(C(C)C)c(/C=C/[C@@H](O)C[C@@H](O)CC(=O)O)c1-c1ccc(F)cc1,10.1 ± 0.39
2,CC1(C)CC[C@@]2(C(=O)O[C@@H]3O[C@H](CO)[C@@H](O)[C@H](O)[C@H]3O)C(C1)C1=CCC3[C@@]4(C)CC[C@@H](O[C@@H]5O[C@H](C(=O)O)[C@@H](O[C@@H]6OC[C@@H](O)[C@H](O)[C@H]6O)[C@H](O)[C@H]5O)C(C)(C)C4CC[C@@]3(C)[C@]1(C)C[C@H]2O (some centres undefined),1.81
3,CO[C@@]12[C@H](COC(N)=O)C3=C(C(=O)C(C)=C(N)C3=O)N1C[C@@H]1N[C@@H]12,-1.43 ± 4
4,CC[N+](C)(CC)CC(=O)Nc1c(C)cccc1C,-0.632
5,C/C=C/C=C/C(=O)c1cc(C)c(O)c(C)c1O,1.03
6,CC(=O)O[C@@H]1CC2C(C)(C)C(=O)CC[C@]2(C)C2CC[C@@]3(C)[C@H](c4ccoc4)OC(=O)C4OC43[C@@]21C (some centres undefined),-5.48
7,Cc1cc(O)c2c(c1)C(=O)C1=C(C2=O)C(O)C(O)C(O)C1O (centres undefined),-13.9
8,CC(C)(C)CC(C)(C)c1ccc(O)c(-n2nc3ccccc3n2)c1,-0.381
9,COc1cc(C(=O)N2CCC(N3CCN(C)CC3)CC2)ccc1Nc1ncc2c(n1)N(C)c1ccccc1C(=O)N2C,8.88
10,C[C@H](NC(=O)/C(C#N)=C/c1ccc(O)c(O)c1)c1ccccc1,-2.26
11,CCc1cc(C(C)=O)c(O)cc1OCCCCCC(C)(C)c1nnn[nH]1,1.49
12,COc1ccc2nc(NC(=O)Nc3ccccc3)sc2c1,2.21
13,CC(=O)O[C@@H]1CC2C(C)(C)[C@H](O)CC[C@]2(C)C2CC[C@@]3(C)[C@H](c4ccoc4)OC(=O)C4OC43[C@@]21C (some centres undefined),2.33
14,C[C@@H]1CN([C@H](C)CO)S(=O)(=O)c2ccc(C#Cc3ccncc3)cc2O[C@H]1CN(C)C(=O)Nc1ccc2c(c1)OCO2,3.81
15,CC(=O)OCC(=O)[C@H]1CCC2C3CC=C4C[C@@H](O)CC[C@]4(C)C3CC[C@@]21C (some centres undefined),3.17
16,CC(/C=C/C1(O)C(C)CC(O)CC1(C)C)OC1OC(CO)C(O)C(O)C1O (centres undefined),0.819
17,CC(=O)Nc1ccc(C(=O)Nc2ccccc2N)cc1,-3.16 ± 2.7
18,O=Cc1ccccc1O[C@@H]1O[C@H](CO)[C@H](O)[C@@H](O)[C@H]1O,-0.838
19,C=C1C(=O)O[C@@H]2C[C@H](C)C3C[C@H](O)[C@H](O)[C@@]3(C)C[C@H]12 (some centres undefined),-2.78 ± 0.67
20,O=C(/C=C/c1ccccc1)CC(=O)/C=C/c1ccccc1,-8.63
21,COc1cc(/C=C/c2cc(O)cc(O[C@@H]3O[C@H](CO)[C@@H](O)[C@H](O)[C@H]3O)c2)ccc1O[C@@H]1O[C@H](CO)[C@@H](O)[C@H](O)[C@H]1O,2.22
22,CC(=O)OC1C(=O)C2(C)C(O)CC3OCC3(OC(C)=O)C2C(OC(=O)c2ccccc2)C2(O)CC(OC(=O)C(O)C(NC(=O)c3ccccc3)c3ccccc3)C(C)=C1C2(C)C (centres undefined),-3.69
23,COc1ccc(S(=O)(=O)N(C(C)=O)c2ccccc2/C=C/c2cc[n+]([O-])cc2)cc1,-4.1
24,CCN(CC)CCNC(=O)c1c(C)[nH]c(/C=C2\C(=O)Nc3ccc(F)cc32)c1C,10.3 and 12.2
25,O=C(CCCN1CCC(O)(c2ccc(Cl)cc2)CC1)c1ccc(F)cc1,-2.24
